Results on 28 molecules are retold here after PubChem BioAssay AID687022 (Broad Institute, 2013).

Hit rate of the full screen: of about 1,000 compounds, about 360 (36%) were called active.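 The calls were made as follows: active = Fitted curve of melting temperature shift crosses the 1.0 threshold at or below the sample's highest valid tested concentration; inconclusive = Flat fit with activity 30 to 70, or invalid fit; inactive = Opposite direction, flat within 30, or no crossing.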 Not all results are given here.

For the assay, the target named is Fibroblast growth factor 22 (Homo sapiens) (UniProt Q9HCT0). The assay can be described thus: FGF22 ligand-induced thermal stabilization – biophysical, thermal shift, cherry-pick, FGF22 synaptogenesis inhibitor project, dose response (AID 687022). Also: reference of the scale not given here. The settings on record: recombinant FGF22 thermal shift, SYPRO orange melting; series mostly up to 38 µM.
Sequence of Fibroblast growth factor 22 (Homo sapiens) (Q9HCT0 whole entry, looked up): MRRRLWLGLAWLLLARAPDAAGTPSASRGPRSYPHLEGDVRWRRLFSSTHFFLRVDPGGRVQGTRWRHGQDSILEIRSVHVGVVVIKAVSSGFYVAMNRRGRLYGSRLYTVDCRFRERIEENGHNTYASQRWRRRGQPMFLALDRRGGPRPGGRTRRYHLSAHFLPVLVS
For the molecule `CN(C)CC(=O)Nc1ccc2c(c1)[C@@H]1C[C@H](CC(=O)N(C)C)O[C@@H](CO)[C@@H]1O2`, the Tm shift activity entry is “inactive”. With `O=C1COc2ccc(S(=O)(=O)N3CCCC3)cc2N1`, the Tm shift activity result is “inactive”.

Turning to `C[C@H]1CN([C@@H](C)CO)C(=O)c2cc(NS(=O)(=O)c3cn(C)cn3)ccc2O[C@H]1CN(C)Cc1ccccc1`, the Tm shift activity result is “inactive”. On to `OC[C@H]1[C@@H](c2ccc(-c3cccnc3)cc2)[C@@H]2CN(Cc3ccccn3)CCCCN12`, for which the Tm shift activity result is “inactive”. In the case of `O=C(C[C@H]1CC[C@H]2[C@@H](COC[C@@H](O)CN2C(=O)C2CC2)O1)NCc1ccncc1` it was “inactive”; in that of `Cc1nn(C)cc1NC(=O)C[C@H]1CC[C@@H]2[C@@H](COc3ccc(NC(=O)NC(C)C)cc3C(=O)N2C)O1`, “inactive”.

With `COc1cccc(NC(=O)N[C@H]2C=C[C@@H](CC(=O)N3CCN(C)CC3)O[C@H]2CO)c1`, the Tm shift activity entry was “inactive”. For the molecule `O=C1C=CCCN1S(=O)(=O)/C=C/c1ccccc1`, the Tm shift activity entry was “inactive”. As to `CCOc1ccc(C(=O)CCC(=O)Nc2ccc(C)cn2)cc1`, the Tm shift activity result was “inactive”. In the case of `CCC(CC)CN1CCC(CN2C(=O)C(=O)NC[C@@H]2CC(C)C)CC1`, the Tm shift activity result is “inactive”. For `O=C(C[C@H]1C[C@@H]2c3cc(NC(=O)NC4CCCC4)ccc3O[C@@H]2[C@H](CO)O1)NC1CCCC1`, the Tm shift activity entry is “inactive”.

As for `Nc1nccc(-c2ccc(-n3cccc3)cc2)n1`, the Tm shift activity result is “inactive”. With `CO[C@H]1CN(C)C(=O)c2ccc(NS(=O)(=O)c3ccc(Cl)cc3)cc2OC[C@@H](C)N(C(=O)NC(C)C)C[C@H]1C`, the Tm shift activity entry was “inactive”. Take `COCCNC(=O)CCc1nnc2ccc(N3CCC(C)CC3)nn12`: the Tm shift activity entry is “inactive”. Regarding `CC(C)(C)NC(=O)N1CCC(CO)(Cc2ccccc2Cl)CC1`, the Tm shift activity entry is “inactive”. Take `CC(=O)N1[C@H](CO)[C@H](c2ccccc2)[C@H]1CN(C(=O)c1cccc(F)c1)C(C)C`: the Tm shift activity entry is “inactive”. For `Cc1noc(C)c1S(=O)(=O)Nc1ccc2c(c1)CC(=O)N([C@@H](C)CO)C[C@@H](C)[C@@H](CN(C)Cc1ccc(Cl)c(Cl)c1)O2`, the Tm shift activity result was “inactive”.

For `CCCNC(=O)N1[C@@H]2CN(C(=O)c3ccccc3)c3ccccc3[C@@H]2[C@@H]1CO`, the Tm shift activity result was “inactive”. For the molecule `O=C(O)C1CSC(c2ccc3c(c2)OCO3)N1` (stereo not drawn), the Tm shift activity result was “inactive”. Next, `OC[C@@H]1[C@H](c2ccc(Br)cc2)[C@@H]2CN(Cc3cncnc3)CCCCN12`: “inactive”; `CO[C@H]1CN(C)C(=O)c2cc(NC(=O)CC(F)(F)F)ccc2OC[C@@H](C)N(C(C)=O)C[C@H]1C`: “inactive”. As to `CNC[C@H]1Oc2ccc(NC(=O)Nc3ccc(OC)cc3)cc2C(=O)N([C@H](C)CO)C[C@@H]1C`, the Tm shift activity result is “inactive”.

On to `CNC[C@@H]1Oc2c(NS(=O)(=O)c3ccc(OC)cc3)cccc2C(=O)N([C@@H](C)CO)C[C@@H]1C`, for which the Tm shift activity result is “inactive”. In the case of `COc1ccc(S(=O)(=O)N(C)C[C@@H]2Oc3c(NC(=O)c4cc(C)nn4C)cccc3C(=O)N([C@H](C)CO)C[C@H]2C)cc1`, the Tm shift activity result is “inactive”. In the case of `COc1ccc(S(=O)(=O)N/N=c2\oc3c(OC)cccc3cc2S(=O)(=O)c2ccc(C)cc2)cc1OC`, the Tm shift activity result was “inactive”.

Regarding `O=C(N[C@H]1CC[C@@H](CCNS(=O)(=O)c2ccc(F)cc2)O[C@H]1CO)C1CCCC1`, the Tm shift activity entry is “inactive”.

As for `CN1C(=O)c2cc(NC(=O)Cc3ccccc3)ccc2OC[C@@H]2O[C@H](CC(=O)O)CC[C@H]21`, the Tm shift activity entry is “inactive”. Turning to `CO[C@@H]1CN(C)C(=O)c2cc(NC(=O)NC(C)C)ccc2OC[C@@H](C)N(C)C[C@@H]1C`, the Tm shift activity entry is “inactive”.
